Compound activity (PubChem BioAssay)
Sampled rows, rich in hits. Any-hit rate of the full collection: about 3.5%.
FBW7 act: activators of human E3 ligase FBW7; AID 1259310; normalized activity (activation), % at 26.1 µM; 650,000 tested, 0.13% active; AlphaScreen FBW7–phospho-cyclin E peptide binding, activator screen; in the data active means normalized activity above about 1.9%;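 further: purified mutant Fbw7 with reduced substrate affinity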
MITF primary: inhibitors of human MITF | O75030 | AlphaScreen MITF homodimerization, bead proximity signal | inhibition, % at 2.6 µM | 650,000 tested, 0.91% active; in the data active means inhibition above about 50%
Target sequence (O75030 whole entry, looked up): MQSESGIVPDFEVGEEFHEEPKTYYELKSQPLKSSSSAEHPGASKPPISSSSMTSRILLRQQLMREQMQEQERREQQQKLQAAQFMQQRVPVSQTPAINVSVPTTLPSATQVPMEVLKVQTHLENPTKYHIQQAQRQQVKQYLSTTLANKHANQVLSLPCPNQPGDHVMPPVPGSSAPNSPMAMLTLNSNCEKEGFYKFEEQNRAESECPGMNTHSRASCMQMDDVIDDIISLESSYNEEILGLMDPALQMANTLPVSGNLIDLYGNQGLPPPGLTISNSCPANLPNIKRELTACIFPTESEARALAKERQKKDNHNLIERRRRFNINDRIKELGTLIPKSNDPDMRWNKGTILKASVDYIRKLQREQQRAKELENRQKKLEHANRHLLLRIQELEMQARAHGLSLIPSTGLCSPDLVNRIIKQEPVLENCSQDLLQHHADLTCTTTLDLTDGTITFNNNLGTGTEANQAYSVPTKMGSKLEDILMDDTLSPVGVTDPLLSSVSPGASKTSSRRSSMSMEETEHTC
TEAD-YAP block: TEAD-YAP interaction inhibition. HEK-TIYL cells, TEAD-Gal4/YAP UAS-luciferase luminescence. inhibition, % at 9.12 µM. 640,000 tested, 1.4% active. AID 1259422; in the data active means inhibition above about 32%
GPR151 activ: activates the human receptor GPR151. Q8TDV0. PathHunter beta-arrestin GPR151 cells, luminescence. activation, % at 11.2 µM. 650,000 tested, 1% active. AID 1508602; in the data active means activation above about 4.9%
GPR151 confirm: confirmation of human GPR151 activators. GPR151 PathHunter beta-arrestin cells, luminescence, 90 min; % of EA-reagent control over plate median. activation, % at 11.2 µM. AID 1508609. 6,700 tested, under 10 active. shares compounds with GPR151 activ;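 active means mean percent activation across replicates above the confirmation screen cutoff of 4.91%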
GPR119 counter: activates human GPR119 in a GPR151 counter-screen; AID 1508611; shares compounds with GPR151 activ; 6,700 tested, 0.3% active; activation, % at 11.2 µM; GPR119 PathHunter beta-arrestin cells, luminescence, 90 min; 0 = compound-well median, 100 = enzyme-acceptor control;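 active means mean percent activation in the counterscreen above 29.09%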;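 further: counterscreen on off-target GPR119 to flag nonselective hits from the GPR151 activator screen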
Hits are given with their value; . = inactive; / = not tested or not shown; ! = not active in a repeat.

SMILES	FBW7 act	MITF primary	TEAD-YAP block	GPR151 activ	GPR151 confirm	GPR119 counter
COc1ccc(CN2CCC(O)CC2)c(OC)c1	.	.	.	.	/	/
O=C(Nc1ccc(Cl)c(Cl)c1)OCc1ccco1	.	.	.	6.0	.	.
CC(C)N(C(=O)CSc1nnnn1-c1ccc2c(c1)OCCO2)C(C)C	.	.	.	.	/	/
O=C1Nc2ccccc2NC(=O)C2C3c4ccccc4C(c4ccccc43)C12 (centres undefined)	.	.	.	.	/	/
NC1=NC(=O)/C(=C\c2cccc([N+](=O)[O-])c2O)S1	.	.	.	.	/	/
O=C(CSCC(=O)Nc1ccc2nc(SCC(=O)Nc3ccccc3)sc2c1)Nc1ccc2ccccc2c1	.	.	.	.	/	/
Cn1c(=O)[nH]c(=O)c2c1nc(N1CCN(c3cccc(Cl)c3)CC1)n2Cc1ccccc1	.	.	.	5.3	.	.
O=c1c2c3c(sc2nc2c4ccccc4c(Cl)nn12)CCCCC3	.	.	.	.	/	/
COc1cc(Br)cc(/C=C2\C(=O)NN(c3ccccc3)C2=O)c1O	.	.	.	.	/	/
C=CCc1ccccc1OCCCCNCCCOC	.	.	.	.	/	/
O=C(Nc1cccc(Oc2ccc(C(=O)O)c(C(=O)O)c2)c1)c1ccc(-c2ccccc2)cc1	.	.	.	6.9	.	.
Cc1cc(NC(=O)CSc2nc3ccsc3c(=O)n2-c2ccc(C(N)=O)cc2)no1	.	.	.	5.0	.	.
CC(=O)Nc1ccc(-c2cnc3cccc(-c4ccncc4)c3c2)cc1	.	.	.	5.0	.	.
Cc1ccc(N2C(=O)C3CCCCC3C2=O)cc1F (centres undefined)	.	.	.	8.1	.	.
CC(=O)NCC1CCCN(c2nc3nonc3nc2N2CCCCCC2)C1 (centres undefined)	.	.	.	.	/	/
COC(=O)c1c(NC(=S)N2CCN(S(C)(=O)=O)CC2)sc2c1CCCCCC2	.	.	.	6.7	.	.
Cc1noc(C)c1-c1nccc(NCCc2ccc(O)cc2)n1	.	.	.	.	/	/
Cc1nc2ccccc2c2c1C(=O)N(N)C2=O	.	.	.	.	/	/
COc1ccc(Oc2c(C(F)(F)F)oc3cc(OC(=O)c4ccco4)ccc3c2=O)cc1	.	.	.	.	/	/
CCOC(=O)CSc1nc2ccc(NC(=O)CSCC(=O)Nc3ccccc3)cc2s1	.	.	.	4.9	.	.
CCCCCCCC(=O)NNC(=O)c1ccc(Cl)cc1	.	.	.	.	/	/
Cc1nccc2[nH]c(=O)c(C(=O)NCCc3ccccc3)cc12	.	.	.	7.3	.	.
C=CCSc1nnc(NC(=O)Cn2cnc3ccccc3c2=O)s1	.	.	.	.	/	/
CC(=O)N1CCc2c(sc(NC(=O)/C=C/c3ccc([N+](=O)[O-])cc3)c2C#N)C1	.	.	.	.	/	/
CCOC(=O)CNc1c(-c2ccc(O)cc2)nc2cnccn12	.	.	.	.	/	/
SMILES	FBW7 act	MITF primary	TEAD-YAP block	GPR151 activ	GPR151 confirm	GPR119 counter
CCCCc1ccc(NS(=O)(=O)c2ccc(OCC(=O)OC)cc2)cc1	.	.	.	5.2	.	.
NC(=O)COc1ccccc1/C=C1/SC(=Nc2cccc(C(F)(F)F)c2)NC1=O	.	.	.	.	/	/
CC1c2cccn2CCN1S(=O)(=O)c1ccccc1Cl (centres undefined)	.	.	.	5.9	.	.
COc1ccc(NC(=O)C(=O)NCc2cccnc2)cc1	.	.	.	.	/	/
Cc1csc2ncc(C(=O)N3CCc4ccccc43)c(=O)n12	.	.	.	7.9	.	.
CN(C)c1nc2cc(F)ccc2cc1CN(Cc1ccco1)C(=O)c1cn2ccccc2n1	.	.	.	15	.	.
O=Cc1cc(C(=O)O)cc2c1OCOC2	.	.	.	11	.	.
COc1ccc(CCN(C)CCCC(C#N)(c2cc(OC)c(OC)c(OC)c2)C(C)C)cc1OC (centres undefined)	.	.	.	5.6	.	.
Cc1nnc(CN(C)Cc2cn[nH]c2-c2ccc(C)c(C)c2)o1	.	.	.	6.7	.	.
Cc1ccc(NC(=O)c2cnccn2)c(Br)c1	.	.	.	6.4	.	.
Cc1cc(C(=O)O/N=C(\N)c2ccc(Br)cc2)ccc1[N+](=O)[O-]	.	.	.	6.4	.	.
O=C(Nc1ccc([N+](=O)[O-])cc1)C1CC1	.	.	.	7.5	.	.
NS(=O)(=O)c1ccc(NS(=O)(=O)c2ccc3[nH]c(=O)sc3c2)cc1	.	.	.	.	/	/
Cc1cc(NC(=O)c2cccs2)cc(C)c1OCC(=O)N1CCOCC1	.	.	.	5.2	.	.
O=C(CCl)Nc1ccccc1N1CCCCCC1	.	.	.	.	/	/
O=C(COc1ccccc1)Oc1ccc2nc(N3CCCC3)sc2c1	.	.	.	9.1	.	.
C=CCNC(=O)C1CCN(C(=O)NCc2ccccc2)CC1	.	.	.	10.0	.	.
Cc1n[nH]c(C)c1-c1ccc(NC(=O)[C@H]2COc3ccccc3O2)cc1	.	.	.	.	/	/
O=S(=O)(c1cc(Cl)ccc1Cl)n1cnc2ccccc21	.	.	.	.	/	/
CCOC(=O)CNc1c(-c2ccc(OC)c(O)c2)nc2ccc(C)cn12	.	.	.	5.5	.	.
OCCOc1cccc(CN2CCN(CC3CCCCC3)C(CCO)C2)c1 (centres undefined)	.	.	.	.	/	/
c1cc(Nc2ccc3c(c2)OCO3)nc(Nc2ccc(N3CCOCC3)cc2)n1	.	.	71	5.1	.	.
Cc1ccc2onc(CNC(=O)N3CCCC(C)C3)c2c1 (centres undefined)	.	.	.	6.9	.	.
Cc1ccc2occ(CN3CCN(c4ccccc4)CC3)c(=O)c2c1	.	.	.	.	/	/
Cc1ccc(NS(=O)(=O)c2cc(C(=O)Nc3ccccc3)ccc2Cl)cc1	.	.	.	.	/	/
SMILES	FBW7 act	MITF primary	TEAD-YAP block	GPR151 activ	GPR151 confirm	GPR119 counter
COc1cc(Nc2nc(-c3ccc(C(=O)N4CCN(C)CC4)cc3)nc3c2ncn3C(C)C)cc(OC)c1OC	.	.	.	.	/	/
Cc1ccc(S(=O)(=O)Nc2ccccc2C(=O)NCc2ccco2)cc1[N+](=O)[O-]	.	.	.	11.4	.	.
CCc1ccc(OCC(=O)N/N=C/c2ccc(O)cc2)cc1	.	.	.	5.2	.	.
CC(NC(=O)CCl)c1ccc2c(c1)CCCC2 (centres undefined)	.	.	.	.	/	/
COc1ccc(OC)c(C2NC(C(=O)O)C3C(=O)N(c4ccccc4)C(=O)C23)c1 (centres undefined)	.	.	.	5.2	.	.
Cc1ccc(C(=O)Nc2c3c(nn2-c2ccc([N+](=O)[O-])cc2)CS(=O)(=O)C3)cc1	.	.	.	.	/	/
COCCCNC(=O)CN(c1cc(Cl)ccc1C)S(C)(=O)=O	.	.	.	.	/	/
CCCNC(=O)c1cccc(Nc2nc3ccccc3n2C)n1	.	.	.	.	/	/
CC(C)c1csc(CN2CCCC(CNC(=O)c3cccs3)C2)n1 (centres undefined)	.	.	.	6.1	.	.
CC(=O)N1CCN(Cc2cnc(Oc3ccc(I)cc3)s2)CC1	.	.	.	.	/	/
